From PubChem
NPC1 promoter act = NPC1 promoter activation | Huh7 NPC1 promoter luciferase reporter, 24 h | Potency, µM (highest dose often 9.22 µM), inactives show top-dose activation, usual class: activators | 320,000 tested, 2.4% active | AID 485313; note: % of control where 0% means no effect; nearly all actives have a fitted effect of over 60% in size
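Luminescence from an NPC1 promoter-driven luciferase reporter in stably transfected Huh7 cells was measured after 24 h compound treatment at 37 °C, followed by 10 min ambient incubation with luciferase detection reagent.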
ELG1 genotoxic = inducers of genotoxicity in HEK293T ELG1-luciferase cells. HEK293T ELG1-luciferase reporter, luminescence, 16 h. Potency, µM (top dose mostly 46 µM), for inactives: at the top dose activity change, positive = activation, actives largely listed as activators. 330,000 tested, 1.3% active; note: % of control where 0% means no effect; nearly all actives have a fitted effect of over 60% in size
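Quantitative HTS format in 1536-well plates. HEK293T ELG1-luciferase reporter cells receive test compound and are incubated 16 hr at 37 °C, 5% CO2; ONE-Glo added, 30 min room temperature, then luminescence read.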
Rab9 prom act = activators of Rab9 promoter; Huh7 Rab9 promoter-luciferase reporter, luminescence, 24 h; Potency, µM (series often up to 9.22 µM), inactives show at the highest dose activation, negative = inhibition, hits mostly activators; 320,000 tested, 2.8% active; note: % of control where 0% means no effect; nearly all actives have a fitted effect of over 60% in size
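Promoter activation is measured as luciferase luminescence in Huh7 cells stably transfected with a Rab9 promoter–luciferase construct, following 24 h compound exposure at 37 °C and 10 min reagent incubation at ambient temperature.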
FLuc modulator = firefly luciferase modulation, counter-screen for miR-21 project; P08659; purified FLuc, Km substrates, luminescence inhibition; Potency, µM (series often up to 57.5 µM), without a hit: at the top dose activity change, negative = inhibition, usual class: inhibitors; 360,000 tested, 6.9% active;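 note: plate controls were vehicle for no effect and reference inhibitor for full effect; nearly all actives have a fitted effect of over 55% in size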
Target sequence (P08659 whole entry, looked up): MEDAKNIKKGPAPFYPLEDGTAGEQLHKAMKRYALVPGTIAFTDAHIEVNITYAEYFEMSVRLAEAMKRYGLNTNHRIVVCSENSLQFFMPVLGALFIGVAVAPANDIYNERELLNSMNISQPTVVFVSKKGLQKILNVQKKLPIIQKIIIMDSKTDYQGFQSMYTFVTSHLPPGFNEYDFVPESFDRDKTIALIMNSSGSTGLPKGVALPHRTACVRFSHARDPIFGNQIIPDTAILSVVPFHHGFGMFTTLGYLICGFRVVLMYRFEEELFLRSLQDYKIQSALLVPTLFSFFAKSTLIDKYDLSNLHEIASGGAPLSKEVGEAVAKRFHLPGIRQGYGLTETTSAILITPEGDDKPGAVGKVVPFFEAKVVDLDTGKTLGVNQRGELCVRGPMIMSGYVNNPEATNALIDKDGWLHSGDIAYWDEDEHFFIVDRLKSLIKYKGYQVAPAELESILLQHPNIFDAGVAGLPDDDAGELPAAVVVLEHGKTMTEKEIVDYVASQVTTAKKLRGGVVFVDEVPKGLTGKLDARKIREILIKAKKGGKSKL
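Purified P. pyralis luciferase, 10 nM final, with Km-level 10 uM D-luciferin and 10 uM ATP in 50 mM Tris acetate pH 7.5, 10 mM Mg acetate, 0.01% Tween-20, 0.05% BSA; 6-point qHTS titration about 60 µM downward; luminescence read.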
SMN2 splice up = SMN2 splice variant enhancement; AID 1458; 210,000 tested, 2.8% active; HEK293 SMN2-luciferase splicing reporter, luminescence, 30-36 h; Potency, µM (highest dose often 46.1 µM), for the others: at the highest dose activity change, positive = activation, hits mostly activators; note: % of control where 0% means no effect; nearly all actives have a fitted effect of over 55% in size
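qHTS luciferase splicing reporter: luminescence rises when SMN2 exon 7 is included in transfected HEK293 cells. Compound exposure lasted 30-36 h at 37C, with 4.5 mM final sodium butyrate as control, followed by a ONE-Glo read.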
The depositor's hits bear a star; ? = inconclusive; . = not tested or not shown. Compounds with a hit are over-represented: about 7.5% of the library has one in this group of screens. Calls come from the whole dose curve; as a rule, active = well fitted curve in the direction sought with a large enough effect; inconclusive = small, poorly fitted or top-dose-only effect, or another doubt; inactive = no such curve, though single readings can be large; an effect the other way counts as inactive or inconclusive. Potency is the fitted concentration of half-maximal effect.

SMILES | NPC1 promoter act | ELG1 genotoxic | Rab9 prom act | FLuc modulator | SMN2 splice up
c1ccc(-c2nc3ccccc3[nH]2)nc1 | 4µM* | ? | 2.8µM* | 12µM* | 3.2µM*
COc1ccccc1CNc1ccc(-c2nc(C)no2)cc1[N+](=O)[O-] | . | . | . | 13µM* | .
Cc1ccc(O)c(-c2cc(C(=O)Nc3cccnc3)[nH]n2)c1 | 2.8µM* | ? | 2.2µM* | 5.4µM* | .
CCc1ccc(CSc2nccn2-c2ccccc2)cc1 | -3% | 0% | 0% | -1% | -3%
Cc1ccccc1Nc1cc(C(=O)NC2CCC(C)CC2)c2ccccc2n1 (configuration not stated) | . | . | . | 4% | 15%
COc1cccc(C(=O)O/N=C2\CCS(=O)(=O)c3sccc32)c1 | -7% | 1% | 6% | 1.5µM* | 2%
CCOc1ccc(N(CC)S(=O)(=O)N2CCCC(C(=O)NCCc3ccccc3OC)C2)cc1 (configuration not stated) | . | . | . | -13% | .
Cc1ccc(-n2ncc3c(NC(C)c4ccccc4)ncnc32)cc1 (configuration not stated) | . | . | . | 6µM* | .
CCC(=O)Nc1c(C(=O)Nc2ccc3c(c2)OCCO3)oc2ccccc12 | ? | 10% | 2.8µM* | ? | 16µM*
O=C(NCc1cccs1)c1cc(C2CC2)on1 | 23% | 23µM* | ? | ? | 24%
O=C(Nc1cc(Cl)ccc1O)c1cc(-c2ccc3c(c2)OCO3)on1 | . | . | . | -16% | ?
COc1ccc(/C=N/Nc2nc(-c3cccnc3)nc3ccccc23)cc1OC | 5% | 4% | 7% | 2.1µM* | .
O=C(NCCc1ccccc1F)c1ccc2c(c1)OCCO2 | 0.025µM* | ? | 0.0006µM* | 0.048µM* | .
Cc1ccc(/C=c2\sc3nc(-c4ccco4)nn3c2=O)o1 | 5% | -5% | -1% | ? | 14%
C(=N\N(c1ccccc1)c1ccccc1)/c1ccc(N2CCOCC2)s1 | 0% | 0% | -5% | ? | -36%
NS(=O)(=O)c1ccc(N/N=C/C=C/c2ccccc2[N+](=O)[O-])cc1 | ? | ? | ? | 17µM* | .
Cc1ccccc1C(=O)Nc1cccc(NC(=O)c2ccc(C(C)(C)C)cc2)c1 | . | . | . | 0.76µM* | ?
O=C(Nc1ccc(N2CCOCC2)c(Cl)c1)C1CCCCC1 | 18% | ? | 13% | ? | -12%
CCOc1ccc2nc(N3CCCC(C(=O)NCc4ccc(OC)cc4)C3)sc2c1 (configuration not stated) | . | . | . | 2.4µM* | 13µM*
O=C(Nc1ccc(Cl)cc1)Nc1ccccc1C(=O)NCc1ccco1 | 5% | 18% | 7% | 19µM* | 13%
CCCCCNC(=O)c1c[nH]c2ccc(S(=O)(=O)N3CCC(C)CC3)cc2c1=O | . | . | . | -9% | .
Fc1ccc(N2CCN(Cc3ccccn3)CC2)cc1 | -7% | -2% | 9% | 0% | -5%
COc1ccc(-c2[nH]ncc2/C=N\NC(=O)c2ccc(C(C)(C)C)cc2)cc1OC | 1% | 3% | 4% | 1.3µM* | ?
CCOC(=O)C(/C(N)=N/C(=O)Nc1ccccc1)=C(\C)O | 6% | 4% | 1% | 6µM* | -4%
Cc1ccc(C(C)C)cc1OCCCCN1CCCC1 | 2% | -8% | -3% | -1% | 6%
SMILES | NPC1 promoter act | ELG1 genotoxic | Rab9 prom act | FLuc modulator | SMN2 splice up
CCOc1ccc(/C=C\C(C)=N\O)cc1 | 2µM* | 10µM* | 2.2µM* | 8.5µM* | 16µM*
Cc1ccccc1-c1nc2cc(Cl)ccc2c(=O)o1 | -4% | 0% | 1% | -11% | .
O=C(O)c1ccc(NC(=O)c2cn(-c3ccccc3)nc2-c2ccc(F)cc2)cc1 | 22% | 5% | ? | 2.7µM* | .
Cc1ccc(C(=O)Oc2ccc(-c3nccc(-c4ccccn4)n3)cc2)cc1 | ? | 10µM* | 17% | 5% | ?
COc1cc2nc(C3CCC3)nc(N3CCN(c4ccccc4OC)CC3)c2cc1OC | -12% | -12% | -3% | 1% | -19%
COc1ccc(-c2coc3cc(O)ccc3c2=O)cc1O | ? | 13µM* | ? | 9.5µM* | .
CC1C/C(=N/O)C(C)CN1 (configuration not stated) | 0% | 1% | -2% | 0% | -22%
CC(C)COc1ncnc2c1sc1nc3c(cc12)COC(C)(C)C3 | 4µM* | ? | 3.2µM* | 24µM* | .
COC(=O)c1cc(Nc2cc(C)c3c(O)cccc3n2)cc(C(=O)OC)c1 | 10% | -6% | 0% | ? | .
Cc1c(Cl)cccc1NC(=O)CSc1ncc(S(=O)(=O)c2ccc(C(C)C)cc2)c(=O)[nH]1 | . | . | . | 7.6µM* | -5%
O=C(c1cc(COc2c(F)cccc2F)on1)N1CCCCCC1 | ? | ? | 2.8µM* | ? | .
C/C(=N\NC(=S)NCc1ccccc1)c1ccc(C#N)cc1 | -3% | 7% | -2% | 1% | 9%
C=CCOC(=O)c1sc(NC(=O)c2ccco2)nc1C | ? | 21µM* | ? | 9.5µM* | ?
O=C(/C=C/c1ccc(F)cc1)N1CCc2ccccc2C1 | ? | 17% | 2.5µM* | 11µM* | .
COc1ccc(-c2nnc(SCc3c(C)noc3C)o2)cc1 | 17% | 1% | 0% | 19µM* | -11%
CCCc1cc2c(OC(=O)CC)c(-c3ccc(C(=O)OCC)o3)c(=O)oc2cc1OC | 2% | 0% | -6% | 24µM* | 9%
COc1ccc2cc(S(=O)(=O)c3ccccc3F)c(=O)oc2c1 | . | . | . | 0% | -10%
COc1nc(-c2ccc(C)cc2)ccc1-c1noc(-c2ccccc2Br)n1 | . | . | . | ? | 1%
COc1ccc(NC(=O)CCCCC#Cc2ccccc2)cc1 | . | . | . | . | -8%
CCC(=O)Nc1nnc(S(=O)(=O)N2c3ccccc3CC2C)s1 (configuration not stated) | 0% | -2% | -5% | 1% | .
CC(=O)Oc1cc2c(c(C)c1OC(C)=O)CC=C1[C@]3(C)CC[C@]4(C)CC[C@@](C)(C(=O)O)CC4[C@]3(C)CC[C@]12C (some centres not stated) | . | . | . | . | -82%
COc1cc(NC(=O)C2=C(C)Nc3nnnn3C2c2ccc(SC)cc2)c(OC)cc1Cl (configuration not stated) | . | . | . | -19% | 0%
Cn1c(=NC(=O)COc2ccccc2)sc2ccccc21 | 3.5µM* | 0% | 2µM* | 13µM* | 13µM*
Cc1ccn2cc(-c3cccc(NC(=O)C(C)C)c3)nc2c1 | 25% | ? | ? | 6µM* | 14µM*
COc1cccc(C(=O)NC(=O)Nc2cc(C)[nH]n2)c1 | 2µM* | ? | 1.6µM* | 9.5µM* | .
O=C(c1ccco1)N1N=C(c2cccs2)CC1c1cc([N+](=O)[O-])ccc1O (configuration not stated) | 11% | 10% | 0% | 17µM* | .
Cc1sc(NC(=O)c2ccco2)c(CN2CCN(c3ccccn3)CC2)c1C | 8% | 4% | 10% | 6µM* | .
